Reference: the supplement of paper PMC11732987, “Enantioselective OTUD7B fragment discovery through chemoproteomics screening and high-throughput optimisation” (Communications Chemistry, 2025)

Experiments:
Assay in all cases: log2 ratio of Biotin-Ahx-Ub-VS probe labelling (fragment/DMSO); higher = less target engagement (more negative = stronger competition), active = hit call of the paper (q ≤ 0.05, log2 ratio ≤ -1)
Conditions in all cases: compound concentration: 200 uM; treatment time: 3 h
USP42 = target: T1, USP42 (UniProt Q9H9J4)
T1 sequence (whole entry): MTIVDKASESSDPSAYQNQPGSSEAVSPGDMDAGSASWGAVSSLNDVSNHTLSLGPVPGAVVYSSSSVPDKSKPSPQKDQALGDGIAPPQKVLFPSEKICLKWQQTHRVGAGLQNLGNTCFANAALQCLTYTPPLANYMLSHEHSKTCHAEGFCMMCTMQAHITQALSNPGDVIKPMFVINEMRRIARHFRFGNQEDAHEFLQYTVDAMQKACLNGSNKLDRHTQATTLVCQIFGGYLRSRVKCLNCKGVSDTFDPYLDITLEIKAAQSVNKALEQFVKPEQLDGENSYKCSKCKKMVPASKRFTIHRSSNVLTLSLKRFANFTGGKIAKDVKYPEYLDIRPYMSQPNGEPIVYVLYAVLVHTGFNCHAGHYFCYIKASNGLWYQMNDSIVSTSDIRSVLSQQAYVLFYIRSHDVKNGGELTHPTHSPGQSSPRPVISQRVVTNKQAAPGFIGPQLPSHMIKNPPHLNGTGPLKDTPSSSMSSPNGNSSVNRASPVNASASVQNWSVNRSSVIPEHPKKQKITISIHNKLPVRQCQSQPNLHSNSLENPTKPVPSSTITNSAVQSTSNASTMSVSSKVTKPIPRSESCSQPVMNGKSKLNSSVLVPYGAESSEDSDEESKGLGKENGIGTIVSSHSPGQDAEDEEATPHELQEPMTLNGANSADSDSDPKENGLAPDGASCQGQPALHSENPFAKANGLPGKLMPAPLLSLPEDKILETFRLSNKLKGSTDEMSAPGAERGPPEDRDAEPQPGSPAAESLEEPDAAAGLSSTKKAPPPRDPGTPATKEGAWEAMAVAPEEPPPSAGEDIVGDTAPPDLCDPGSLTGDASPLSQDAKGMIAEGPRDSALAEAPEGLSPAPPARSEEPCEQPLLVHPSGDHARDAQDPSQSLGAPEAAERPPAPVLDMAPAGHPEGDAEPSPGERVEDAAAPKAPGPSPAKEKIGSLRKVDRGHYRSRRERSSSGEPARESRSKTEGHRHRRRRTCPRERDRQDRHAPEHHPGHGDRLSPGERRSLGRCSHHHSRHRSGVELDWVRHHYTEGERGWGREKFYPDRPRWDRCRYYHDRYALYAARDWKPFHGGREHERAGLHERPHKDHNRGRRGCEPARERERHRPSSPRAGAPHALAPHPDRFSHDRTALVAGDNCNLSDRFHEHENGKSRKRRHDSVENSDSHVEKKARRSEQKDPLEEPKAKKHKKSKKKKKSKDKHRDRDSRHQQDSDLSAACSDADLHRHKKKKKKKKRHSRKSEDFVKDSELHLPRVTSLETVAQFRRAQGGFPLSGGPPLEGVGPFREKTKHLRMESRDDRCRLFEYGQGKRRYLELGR
Outline: (§1)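 Fragment (200 µM) or vehicle was incubated for 3 h with triplicate HEK293T lysate samples of 495 µg, which were then treated with Biotin-Ahx-Ub-VS at 0.5 µM final for 1 h. Labelled DUBs were enriched on NeutrAvidin, digested with LysC and trypsin, and analysed by diaPASEF LC-MS/MS. Values are average log2 fragment/vehicle ratios from an unpaired t-test on global-median-normalised Spectronaut label-free quantities, using proteins with ≥2 unique peptides.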

USP46 = USP46 (UniProt P62068)
Chain of USP46 (P62068 whole entry): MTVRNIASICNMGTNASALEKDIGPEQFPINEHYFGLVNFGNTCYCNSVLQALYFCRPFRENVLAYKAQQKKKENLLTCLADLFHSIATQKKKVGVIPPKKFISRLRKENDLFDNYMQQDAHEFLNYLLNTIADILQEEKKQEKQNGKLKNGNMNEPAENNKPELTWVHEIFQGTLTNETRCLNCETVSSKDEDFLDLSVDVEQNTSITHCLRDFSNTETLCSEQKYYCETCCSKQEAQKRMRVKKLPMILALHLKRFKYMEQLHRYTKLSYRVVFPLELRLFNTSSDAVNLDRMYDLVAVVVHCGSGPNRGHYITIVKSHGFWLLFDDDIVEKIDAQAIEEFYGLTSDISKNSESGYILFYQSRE
Outline: as §1

USP47 = target: T2, USP47 (UniProt Q96K76)
T2 sequence (whole entry): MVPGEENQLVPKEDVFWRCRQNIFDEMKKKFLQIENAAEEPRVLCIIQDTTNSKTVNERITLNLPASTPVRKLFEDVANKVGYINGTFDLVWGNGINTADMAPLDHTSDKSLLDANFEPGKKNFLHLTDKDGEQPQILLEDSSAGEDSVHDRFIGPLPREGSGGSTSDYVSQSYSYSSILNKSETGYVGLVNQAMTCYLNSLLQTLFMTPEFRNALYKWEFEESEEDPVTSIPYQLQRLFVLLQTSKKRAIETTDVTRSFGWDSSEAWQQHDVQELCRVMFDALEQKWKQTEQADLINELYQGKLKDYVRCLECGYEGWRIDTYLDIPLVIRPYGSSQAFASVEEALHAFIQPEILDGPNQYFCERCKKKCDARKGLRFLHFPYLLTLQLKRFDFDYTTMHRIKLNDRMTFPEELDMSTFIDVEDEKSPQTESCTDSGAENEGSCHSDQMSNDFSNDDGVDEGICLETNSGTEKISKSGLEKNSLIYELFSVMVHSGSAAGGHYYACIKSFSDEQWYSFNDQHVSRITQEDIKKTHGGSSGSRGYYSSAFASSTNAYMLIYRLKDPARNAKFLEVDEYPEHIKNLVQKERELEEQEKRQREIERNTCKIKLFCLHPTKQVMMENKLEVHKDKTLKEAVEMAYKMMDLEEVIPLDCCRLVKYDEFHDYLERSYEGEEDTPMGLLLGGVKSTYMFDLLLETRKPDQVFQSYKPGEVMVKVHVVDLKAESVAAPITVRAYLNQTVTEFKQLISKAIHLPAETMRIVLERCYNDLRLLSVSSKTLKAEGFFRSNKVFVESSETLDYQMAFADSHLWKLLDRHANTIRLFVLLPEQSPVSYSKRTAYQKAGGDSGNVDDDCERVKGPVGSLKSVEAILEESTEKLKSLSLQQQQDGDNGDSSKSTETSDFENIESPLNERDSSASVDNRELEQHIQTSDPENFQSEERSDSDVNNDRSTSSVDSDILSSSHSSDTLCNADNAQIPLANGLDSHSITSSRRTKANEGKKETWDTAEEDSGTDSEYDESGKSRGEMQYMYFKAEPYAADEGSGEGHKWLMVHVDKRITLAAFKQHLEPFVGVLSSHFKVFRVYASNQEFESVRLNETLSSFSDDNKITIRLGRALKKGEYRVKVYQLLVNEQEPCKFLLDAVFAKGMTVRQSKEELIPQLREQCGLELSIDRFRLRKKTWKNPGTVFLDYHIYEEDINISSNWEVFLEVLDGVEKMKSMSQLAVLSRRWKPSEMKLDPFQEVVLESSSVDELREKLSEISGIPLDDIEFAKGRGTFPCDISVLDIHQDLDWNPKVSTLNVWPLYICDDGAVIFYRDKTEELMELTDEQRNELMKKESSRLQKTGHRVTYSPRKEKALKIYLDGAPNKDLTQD
Outline: as §1

USP48 = target: T3, USP48 (UniProt Q86UV5)
T3 sequence (whole entry): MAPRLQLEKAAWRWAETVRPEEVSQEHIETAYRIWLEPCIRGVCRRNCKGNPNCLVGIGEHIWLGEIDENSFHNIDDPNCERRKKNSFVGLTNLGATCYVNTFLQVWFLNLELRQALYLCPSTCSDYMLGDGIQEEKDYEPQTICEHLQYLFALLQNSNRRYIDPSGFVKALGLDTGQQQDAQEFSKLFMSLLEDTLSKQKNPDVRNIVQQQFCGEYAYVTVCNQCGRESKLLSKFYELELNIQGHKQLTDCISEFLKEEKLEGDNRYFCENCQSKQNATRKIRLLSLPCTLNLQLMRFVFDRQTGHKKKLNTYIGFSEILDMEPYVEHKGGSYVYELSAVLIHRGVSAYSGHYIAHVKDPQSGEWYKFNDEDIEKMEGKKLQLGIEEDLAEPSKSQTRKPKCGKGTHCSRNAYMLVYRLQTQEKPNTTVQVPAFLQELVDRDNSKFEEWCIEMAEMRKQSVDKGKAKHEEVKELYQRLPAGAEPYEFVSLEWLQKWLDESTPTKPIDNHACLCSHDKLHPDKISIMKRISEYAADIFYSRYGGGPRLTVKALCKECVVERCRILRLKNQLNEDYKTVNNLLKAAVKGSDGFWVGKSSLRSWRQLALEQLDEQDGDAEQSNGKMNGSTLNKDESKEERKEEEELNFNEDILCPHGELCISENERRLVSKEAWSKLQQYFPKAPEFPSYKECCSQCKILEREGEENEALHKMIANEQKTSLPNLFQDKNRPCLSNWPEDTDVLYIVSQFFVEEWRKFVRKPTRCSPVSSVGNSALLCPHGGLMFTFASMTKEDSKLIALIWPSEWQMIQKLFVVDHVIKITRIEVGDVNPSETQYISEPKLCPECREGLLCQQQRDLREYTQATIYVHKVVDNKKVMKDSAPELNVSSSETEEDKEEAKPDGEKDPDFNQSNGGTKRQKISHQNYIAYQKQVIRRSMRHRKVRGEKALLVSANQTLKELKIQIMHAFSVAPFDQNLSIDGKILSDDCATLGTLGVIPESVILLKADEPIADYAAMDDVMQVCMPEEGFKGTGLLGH
Outline: as §1

USP5 = target: T4, USP5 (UniProt P45974)
T4 sequence (whole entry): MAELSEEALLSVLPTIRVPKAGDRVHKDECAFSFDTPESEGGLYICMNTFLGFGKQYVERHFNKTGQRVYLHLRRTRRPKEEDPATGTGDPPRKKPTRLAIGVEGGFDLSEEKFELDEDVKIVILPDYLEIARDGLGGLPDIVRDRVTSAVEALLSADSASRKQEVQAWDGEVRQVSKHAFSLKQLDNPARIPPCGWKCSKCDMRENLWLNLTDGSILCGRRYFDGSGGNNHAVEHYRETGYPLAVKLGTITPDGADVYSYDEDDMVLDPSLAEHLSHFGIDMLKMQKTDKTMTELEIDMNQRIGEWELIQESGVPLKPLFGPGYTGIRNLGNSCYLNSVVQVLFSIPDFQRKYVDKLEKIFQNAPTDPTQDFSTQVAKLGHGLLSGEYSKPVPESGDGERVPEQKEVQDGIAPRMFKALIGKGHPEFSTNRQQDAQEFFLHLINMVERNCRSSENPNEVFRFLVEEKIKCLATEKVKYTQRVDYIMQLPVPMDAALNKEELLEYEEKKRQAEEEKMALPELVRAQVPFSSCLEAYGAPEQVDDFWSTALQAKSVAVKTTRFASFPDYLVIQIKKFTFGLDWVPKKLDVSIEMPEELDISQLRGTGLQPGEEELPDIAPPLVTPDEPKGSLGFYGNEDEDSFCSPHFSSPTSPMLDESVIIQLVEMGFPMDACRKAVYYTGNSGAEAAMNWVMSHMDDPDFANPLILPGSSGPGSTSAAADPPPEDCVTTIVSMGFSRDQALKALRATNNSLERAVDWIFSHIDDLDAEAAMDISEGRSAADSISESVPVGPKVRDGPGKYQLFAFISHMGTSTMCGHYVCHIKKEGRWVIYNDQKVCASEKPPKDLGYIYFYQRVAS
Outline: as §1

USP54 = USP54 (UniProt Q70EL1)
Chain of USP54 (Q70EL1 whole entry): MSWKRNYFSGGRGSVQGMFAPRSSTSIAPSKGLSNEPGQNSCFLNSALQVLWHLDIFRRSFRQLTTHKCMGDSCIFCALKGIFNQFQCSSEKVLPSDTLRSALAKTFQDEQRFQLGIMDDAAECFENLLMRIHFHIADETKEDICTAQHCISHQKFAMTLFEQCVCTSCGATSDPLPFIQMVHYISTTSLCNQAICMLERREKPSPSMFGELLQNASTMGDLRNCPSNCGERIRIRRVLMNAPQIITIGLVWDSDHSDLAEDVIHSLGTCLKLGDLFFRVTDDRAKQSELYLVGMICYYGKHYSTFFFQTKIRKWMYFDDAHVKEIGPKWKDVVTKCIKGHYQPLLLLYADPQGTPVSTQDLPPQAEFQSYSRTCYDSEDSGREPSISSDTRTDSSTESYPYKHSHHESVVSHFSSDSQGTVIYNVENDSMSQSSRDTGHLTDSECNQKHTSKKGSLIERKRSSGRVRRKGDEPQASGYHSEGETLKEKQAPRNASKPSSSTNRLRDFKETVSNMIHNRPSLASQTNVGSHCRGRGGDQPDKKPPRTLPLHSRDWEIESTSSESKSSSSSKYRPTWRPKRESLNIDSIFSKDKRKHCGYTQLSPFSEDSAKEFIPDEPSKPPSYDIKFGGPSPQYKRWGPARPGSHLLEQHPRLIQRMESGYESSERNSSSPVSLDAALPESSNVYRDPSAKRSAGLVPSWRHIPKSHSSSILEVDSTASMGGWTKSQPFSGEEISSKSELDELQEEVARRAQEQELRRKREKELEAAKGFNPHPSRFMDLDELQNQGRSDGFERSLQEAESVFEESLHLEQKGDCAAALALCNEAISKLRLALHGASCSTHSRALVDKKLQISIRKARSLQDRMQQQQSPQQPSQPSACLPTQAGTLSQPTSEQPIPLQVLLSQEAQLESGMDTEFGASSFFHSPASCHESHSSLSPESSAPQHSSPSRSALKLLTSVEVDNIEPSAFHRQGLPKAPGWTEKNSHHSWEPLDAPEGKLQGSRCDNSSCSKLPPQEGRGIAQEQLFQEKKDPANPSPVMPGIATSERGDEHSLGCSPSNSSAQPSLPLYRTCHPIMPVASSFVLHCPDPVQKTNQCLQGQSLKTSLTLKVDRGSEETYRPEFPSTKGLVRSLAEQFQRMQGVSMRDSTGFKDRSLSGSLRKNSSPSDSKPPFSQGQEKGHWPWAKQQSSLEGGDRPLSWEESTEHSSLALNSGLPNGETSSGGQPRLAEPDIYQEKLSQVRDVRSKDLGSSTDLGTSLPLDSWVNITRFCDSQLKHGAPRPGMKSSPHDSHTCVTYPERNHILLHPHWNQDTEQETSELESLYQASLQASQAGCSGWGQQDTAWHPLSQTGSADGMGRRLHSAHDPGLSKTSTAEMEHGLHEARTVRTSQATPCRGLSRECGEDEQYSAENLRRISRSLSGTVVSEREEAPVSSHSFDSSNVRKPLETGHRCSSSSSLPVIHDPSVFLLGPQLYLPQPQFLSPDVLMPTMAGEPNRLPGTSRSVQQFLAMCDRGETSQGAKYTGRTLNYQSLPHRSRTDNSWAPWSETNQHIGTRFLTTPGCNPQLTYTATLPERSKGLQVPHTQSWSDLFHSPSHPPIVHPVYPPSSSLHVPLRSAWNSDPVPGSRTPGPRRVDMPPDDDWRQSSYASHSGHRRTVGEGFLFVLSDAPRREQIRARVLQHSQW
Outline: as §1

USP7 = USP7 (UniProt Q93009)
Chain of USP7 (Q93009 whole entry, looked up): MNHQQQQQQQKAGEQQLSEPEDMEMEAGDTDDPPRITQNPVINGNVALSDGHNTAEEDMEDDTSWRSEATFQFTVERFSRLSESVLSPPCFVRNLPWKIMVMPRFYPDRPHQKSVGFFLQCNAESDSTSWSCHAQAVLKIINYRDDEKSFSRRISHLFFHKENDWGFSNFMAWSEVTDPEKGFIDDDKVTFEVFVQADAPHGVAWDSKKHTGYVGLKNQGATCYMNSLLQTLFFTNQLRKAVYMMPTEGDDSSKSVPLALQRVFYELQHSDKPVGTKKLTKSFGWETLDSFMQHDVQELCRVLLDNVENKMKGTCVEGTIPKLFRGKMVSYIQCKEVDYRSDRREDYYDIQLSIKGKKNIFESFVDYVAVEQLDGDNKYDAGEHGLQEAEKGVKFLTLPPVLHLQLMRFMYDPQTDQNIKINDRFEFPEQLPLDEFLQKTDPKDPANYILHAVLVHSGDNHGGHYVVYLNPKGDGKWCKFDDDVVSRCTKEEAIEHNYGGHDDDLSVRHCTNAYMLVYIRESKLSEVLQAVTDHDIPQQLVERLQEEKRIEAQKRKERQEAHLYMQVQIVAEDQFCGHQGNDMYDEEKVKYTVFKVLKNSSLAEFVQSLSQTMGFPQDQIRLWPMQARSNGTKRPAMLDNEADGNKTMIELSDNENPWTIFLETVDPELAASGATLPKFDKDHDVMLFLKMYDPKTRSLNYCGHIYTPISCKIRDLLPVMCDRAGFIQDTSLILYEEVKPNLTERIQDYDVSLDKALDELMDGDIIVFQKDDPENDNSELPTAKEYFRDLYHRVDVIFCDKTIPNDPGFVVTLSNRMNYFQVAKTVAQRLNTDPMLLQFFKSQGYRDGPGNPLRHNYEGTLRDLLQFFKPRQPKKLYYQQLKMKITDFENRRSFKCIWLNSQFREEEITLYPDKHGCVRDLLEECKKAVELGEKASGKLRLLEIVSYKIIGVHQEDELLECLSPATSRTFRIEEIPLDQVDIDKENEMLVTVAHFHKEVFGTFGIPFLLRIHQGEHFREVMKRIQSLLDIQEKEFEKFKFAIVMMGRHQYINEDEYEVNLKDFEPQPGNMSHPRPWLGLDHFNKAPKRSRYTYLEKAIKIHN
Outline: as §1

USP8 = target: T5, USP8 (UniProt P40818)
T5 sequence (whole entry): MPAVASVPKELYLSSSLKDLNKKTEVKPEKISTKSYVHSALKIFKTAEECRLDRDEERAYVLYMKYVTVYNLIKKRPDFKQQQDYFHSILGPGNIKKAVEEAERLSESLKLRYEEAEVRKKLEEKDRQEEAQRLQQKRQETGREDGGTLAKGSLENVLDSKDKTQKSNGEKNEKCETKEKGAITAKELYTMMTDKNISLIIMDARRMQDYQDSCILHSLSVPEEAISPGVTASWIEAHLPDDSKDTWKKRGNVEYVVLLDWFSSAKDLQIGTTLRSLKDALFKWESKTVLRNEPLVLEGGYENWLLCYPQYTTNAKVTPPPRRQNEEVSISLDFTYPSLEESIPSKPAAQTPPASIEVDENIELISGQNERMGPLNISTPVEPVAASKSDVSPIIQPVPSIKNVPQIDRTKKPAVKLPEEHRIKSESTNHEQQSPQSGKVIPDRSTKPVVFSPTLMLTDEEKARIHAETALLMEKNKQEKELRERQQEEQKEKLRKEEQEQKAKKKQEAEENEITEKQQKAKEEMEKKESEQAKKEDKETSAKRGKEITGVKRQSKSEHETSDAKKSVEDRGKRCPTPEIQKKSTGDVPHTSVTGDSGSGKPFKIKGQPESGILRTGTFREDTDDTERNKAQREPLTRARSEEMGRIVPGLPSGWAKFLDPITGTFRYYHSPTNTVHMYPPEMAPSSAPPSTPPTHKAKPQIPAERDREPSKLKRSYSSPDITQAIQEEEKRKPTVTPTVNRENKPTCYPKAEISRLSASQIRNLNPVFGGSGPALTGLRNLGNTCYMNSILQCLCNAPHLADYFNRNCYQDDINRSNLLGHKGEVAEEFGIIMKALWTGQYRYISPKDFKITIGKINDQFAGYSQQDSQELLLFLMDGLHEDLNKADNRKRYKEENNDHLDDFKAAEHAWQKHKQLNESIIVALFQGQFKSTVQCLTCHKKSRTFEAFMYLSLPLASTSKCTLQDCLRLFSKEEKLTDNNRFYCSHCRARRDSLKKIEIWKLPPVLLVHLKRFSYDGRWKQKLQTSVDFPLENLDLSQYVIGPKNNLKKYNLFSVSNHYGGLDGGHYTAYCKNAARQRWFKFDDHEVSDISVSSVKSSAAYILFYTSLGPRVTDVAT
Outline: as §1

USP9X = USP9X (UniProt Q93008)
Outline: as §1

UniProt O00487 = target: UniProt O00487
Chain of UniProt O00487 (O00487 whole entry): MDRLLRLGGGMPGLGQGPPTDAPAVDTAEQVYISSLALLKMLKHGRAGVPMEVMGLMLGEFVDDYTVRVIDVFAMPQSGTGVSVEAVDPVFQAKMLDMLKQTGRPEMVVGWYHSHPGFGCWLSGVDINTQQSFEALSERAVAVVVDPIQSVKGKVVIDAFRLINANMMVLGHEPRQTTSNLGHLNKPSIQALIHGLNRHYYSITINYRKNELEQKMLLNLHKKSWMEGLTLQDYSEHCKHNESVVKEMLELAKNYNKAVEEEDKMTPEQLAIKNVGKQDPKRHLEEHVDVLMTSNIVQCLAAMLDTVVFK
Outline: as §1

Measured: log2 ratio of Biotin-Ahx-Ub-VS probe labelling

O=C(CCl)NCc1noc(C2CC2)n1
inactive: USP42 -0.112 | USP46 -0.0864 | USP47 -0.0714 | USP48 -0.135 | USP5 -0.183 | USP54 1.02 | USP7 -0.262 | USP8 -0.421 | USP9X -0.268 | UniProt O00487 -0.16
